Measurements taken from PubChem BioAssay AID1671190 (National Center for Advancing Translational Sciences (NCATS), 2021).
The campaign covered roughly 580,000 compounds. About 6,100 (1.1%) were called active. Where a call stands in place of a potency, no number is given. Not shown: some 15% with an inconclusive outcome. Calls come from the whole dose curve; as a rule, active = well fitted inhibition curve with a large enough effect; inconclusive = small, poorly fitted or top-dose-only effect, or another doubt; inactive = no such curve, though single readings can be large or run the other way. The full list was thinned out, with actives kept by preference.

Target: Polyunsaturated fatty acid lipoxygenase ALOX12 (Homo sapiens) (UniProt P18054)
Experiment: Primary qHTS assay for inhibitors of human arachidonate 12S-lipoxygenase (ALOX12): Round 2
Conditions: purified 12hLO, xylenol orange hydroperoxide absorbance; series mostly up to 108 µM
How it was run: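 Purified human 12hLO (150 nM final) in 25 mM Hepes, 0.01% Triton X-100, pH 7.0 was preincubated 15 min at room temperature with compound. Then 40 uM arachidonic acid was added, 30 min. Hydroperoxide was read by Fe-XO absorbance ratio 573/405 nm.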
Potency is the fitted concentration of half-maximal effect.

Sequence of Polyunsaturated fatty acid lipoxygenase ALOX12 (Homo sapiens) (P18054 whole entry, looked up): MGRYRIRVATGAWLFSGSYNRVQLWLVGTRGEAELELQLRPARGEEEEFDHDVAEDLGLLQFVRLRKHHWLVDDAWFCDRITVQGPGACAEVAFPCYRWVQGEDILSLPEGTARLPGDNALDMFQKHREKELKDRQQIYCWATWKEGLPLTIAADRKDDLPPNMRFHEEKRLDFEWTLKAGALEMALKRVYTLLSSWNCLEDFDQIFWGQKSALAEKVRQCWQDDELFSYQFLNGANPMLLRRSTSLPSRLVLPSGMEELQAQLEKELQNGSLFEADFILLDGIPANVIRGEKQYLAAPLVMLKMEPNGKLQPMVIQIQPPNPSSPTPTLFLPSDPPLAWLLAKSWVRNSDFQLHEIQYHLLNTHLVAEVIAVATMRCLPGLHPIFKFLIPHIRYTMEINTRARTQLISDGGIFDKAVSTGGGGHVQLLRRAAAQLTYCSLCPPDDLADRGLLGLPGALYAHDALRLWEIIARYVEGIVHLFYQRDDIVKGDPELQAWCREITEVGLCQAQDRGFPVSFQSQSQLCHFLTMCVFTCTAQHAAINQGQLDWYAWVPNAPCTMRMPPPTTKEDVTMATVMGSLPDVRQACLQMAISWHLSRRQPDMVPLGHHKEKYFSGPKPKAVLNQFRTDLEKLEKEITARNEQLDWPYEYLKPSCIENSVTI

SMILES	Potency
CS(=O)(=O)Nc1ccc([C@H]2OCC(=O)N(C3CCOCC3)[C@@H]2CO)cc1	inactive
NCCCNC(=S)NCCCN(Cc1ccc(Cl)cc1)c1ccc(Br)cn1	39.8 µM (active)
O=c1onc(-c2cccs2)n1Cc1ccccc1	inactive
Cc1ccc(C)c(NC(=S)NNC(=S)Nc2ccc(C(C)C)cc2)c1	35.5 µM (active)
Cc1nc(SC(C)C(=O)Nc2cccc(C#N)c2)n(CC(C)C)c1C (configuration not stated)	inactive
COCCCNC(=O)CN(C)C(=O)c1cccc(C(F)(F)F)c1	inactive
CCN1C(=O)N/C(=C/c2cn(CC(=O)Nc3ccc(F)cc3)c3ccccc23)C1=O	inactive
O=C(COC(=O)c1cnccn1)Nc1ccc(Cl)cc1C(F)(F)F	10 µM (active)
Cc1cc(C)c2oc(C(=O)Nc3ccc(S(=O)(=O)N4CCCCCC4)cc3)cc(=O)c2c1	inactive
CN(CC1CCOC1)C(=O)Nc1cc(F)c(F)c(F)c1 (configuration not stated)	inactive
CC1(C)N=C(SCc2ccccc2Cl)c2ccccc2N1	inactive
Cc1cccc(C)c1NC(=O)C(c1ccc(C(F)(F)F)cc1)n1c(=O)c(-c2ccco2)nc2ccccc21 (configuration not stated)	14.1 µM (active)
O=[N+]([O-])c1cccc(-c2noc([C@@H]3C[C@@H](O)CN3Cc3cccnc3)n2)c1	inactive
COc1cccc(-c2cc(NC(C)=O)c3ncc(-c4cccc(C(C)=O)c4)n3c2)c1	inactive
CC(C)OCC(=O)N1CCN(c2nc(-c3ccccc3)nc3c2CCC3)CC1	inactive
Cc1ccc(NC(=O)C2Cc3ccccc3O2)cc1S(N)(=O)=O (configuration not stated)	inactive
CN(c1ccccc1)c1cc(=O)c2ccnc(NC3CCOCC3)c2o1	inactive
Cc1ccc(N=C2NC(=O)/C(=C/C=C/c3ccco3)S2)cc1C	10 µM (active)
CC(C)C(=O)N(Cc1ccc2cc[nH]c2c1)C1CC1	inactive
O[C@@H]1C[C@H](c2ccccc2)N(Cc2cccs2)C[C@H]1n1cc(C2CC2)nn1	inactive
N#Cc1cccc(CN2CCC(c3ccnn3CCO)CC2)c1	inactive
O=C(C[C@@H]1CCNC[C@@H]1Cc1cc(-c2ccc(F)cc2)on1)NCCN1CCOCC1	inactive
Cc1ccccc1NC(=O)c1cc2cc([N+](=O)[O-])ccc2oc1=O	inactive

SMILES	Potency
CCc1c(C(=O)O)csc1C	inactive
CCn1cc(CN2CCCC23CCN(c2ccc(C(F)(F)F)cn2)CC3)cc1C#N	inactive
CS(=O)(=O)c1ccc(-c2csc(NC3CCCCC3)n2)cc1	inactive
O=S(=O)(c1ccc2nc(N3CCN(c4cccc(Cl)c4)CC3)ccc2c1)N1CCCCC1	inactive
Cc1cccc(OCCn2c(CN3CCCCC3)nc3ccccc32)c1	inactive
N#Cc1c(-c2cccs2)nc(SCC(=O)c2ccc(Br)cc2)[nH]c1=O	7.08 µM (active)
Cn1cc(CN2CCOC[C@H](Oc3ccc(S(C)(=O)=O)cc3)C2)c2ccccc21	inactive
CCC(C)NC(=S)Nc1ccc(C)cc1 (configuration not stated)	inactive
C=CCSc1nc2c(c(=O)[nH]c(=O)n2C)n1Cc1cccc(C)c1	inactive
Cc1nn(Cc2cccc(F)c2)c(C)c1NS(=O)(=O)c1c(C)nn(C)c1C	inactive
Clc1cccc(CN2CCN(Cc3nnsc3Cl)CC2)c1	inactive
Cn1c(=O)[nH]c(=O)c2c1nc(SCCO)n2Cc1ccc(Cl)cc1	inactive
COc1cccc(C2C(C#N)=C(N)OC3=C2S(=O)(=O)N(C)c2ccccc23)c1OC (configuration not stated)	inactive
COCCn1c(=O)c2c(nc(-n3nc(C)cc3C)n2Cc2ccccc2)n(C)c1=O	inactive
COc1ccc(COc2ccc(C(=O)O)cc2OC)cc1Br	inactive
O=C(NC1CCN(CCCc2nc3ccccc3o2)CC1)C1CCCCC1	inactive
C=CCOc1cccc(C2C(C(=O)c3ccc(C)o3)=C(O)C(=O)N2CCN2CCOCC2)c1 (configuration not stated)	inactive
O=C(CN1CCN(C(=O)CCCc2c[nH]c3ccccc23)CC1)NC1CC1	inactive
CCOC(=O)C1=C(NC(=S)NC(=O)c2ccccc2)c2ccccc2CC1(C)C	22.4 µM (active)
COc1ccc(C(=O)NCc2nnc3cc(-c4nc(C)no4)ccn23)cc1	inactive
COC(=O)c1ccc2nc(-c3cccc(Br)c3)c(Cc3ccccc3C(F)(F)F)n2c1	inactive
CCCN(C1CCS(=O)(=O)C1)S(=O)(=O)c1ccc(OC)cc1 (configuration not stated)	inactive
CCn1c(SCC(=O)NC2CC2)nnc1-c1ccncc1	inactive

SMILES	Potency
CCC1CCCCN1C(=O)Cn1c(=O)n(CCCCCC(=O)NCc2ccccc2)c(=O)c2sccc21 (configuration not stated)	inactive
CSc1nnc(-c2ccncc2)n1CCCN1CCCC1=O	15.8 µM (active)
Cc1ccc(C(CNC(=O)c2cc3ccccc3oc2=O)N(C)C)o1 (configuration not stated)	inactive
COc1ccc(NC(=O)[C@@H]2C[C@@H](c3ccc(F)cc3)N(CCOc3ccccc3)C2)cn1	31.6 µM (active)
O=C(c1ccco1)N1CCC2(CC1)CC(N(Cc1ccccc1)C1CC1)CCO2 (configuration not stated)	inactive
CCNc1nc(C(F)(F)F)c(C(=O)OCC)s1	inactive
c1ccc(C(=NNc2nc3ccccc3s2)c2ccccn2)cc1	44.7 µM (active)
C#C[C@]1(O)CC[C@H]2[C@@H]3CCC4=CC(=O)CC[C@@H]4[C@H]3CC[C@@]21CC	inactive
C=CCSc1nc2c(c(=O)[nH]c(=O)n2C)n1CCCCC	inactive
CCOc1ccc(-n2c(N)c(C(=O)NCC3CCCO3)sc2=S)cc1 (configuration not stated)	inactive
CCCCc1c(C)nc2c(C)cccc2c1SCC(=O)O	inactive
Cc1nnc(C(=O)Nc2ccc(C(=O)NCc3ccc4c(c3)OCO4)cc2)s1	inactive
O=c1cc2nc(-c3ccccc3)nc(SCCOc3ccc(Cl)cc3)n2[nH]1	inactive
Cn1cc(CN2CCn3c(nnc3[C@@H]3C[C@@H](O)CN3Cc3ccccc3)C2)c2ccccc21	inactive
CCN1C(=O)[C@H]2[C@@H](c3ccccc3)N[C@]3(CCCN(Cc4ccc(C)cc4)C3=O)[C@H]2C1=O	4.47 µM (active)
CSCC[C@H](NC(=O)CSc1cc(Cl)ccc1Cl)c1nc2ccccc2[nH]1	44.7 µM (active)
CCc1nnsc1C(=O)N(C)CCOc1ccccc1	inactive
O=C(COC(=O)Cc1ccc(F)cc1)Nc1cc(S(=O)(=O)N2CCOCC2)ccc1N1CCCC1	inactive
CCS(=O)(=O)n1nc(-c2ccccc2)nc1SCc1ccccc1	28.2 µM (active)
CCCCN1C(SCC(=O)N2CCCC2)=NS(=O)(=O)c2ccccc21	inactive
CC(C)CC(CC(C)C)=NNC(=O)COc1ccc(C#N)cc1	inactive
